Calls of active or inactive are those of the source. The calls were made as follows: active = hit-call score of the fitted dose curve at least 0.9, where 1 is the maximum; inactive = score below 0.9.
What follows are compounds tested against Transcriptional activator Myb (Homo sapiens) (UniProt P10242) (assay: ATG_Myb_CIS: Attagene CIS-FACTORIAL HepG2 Assay for human Myeloblastosis (Myb) Proto-Oncogene Transcription Factor (AID 2282986)). Details: HepG2 Attagene CIS-FACTORIAL Myb reporter transcription; actives raise or lower the signal.
Transcriptional activator Myb (Homo sapiens), sequence (P10242 whole entry, looked up): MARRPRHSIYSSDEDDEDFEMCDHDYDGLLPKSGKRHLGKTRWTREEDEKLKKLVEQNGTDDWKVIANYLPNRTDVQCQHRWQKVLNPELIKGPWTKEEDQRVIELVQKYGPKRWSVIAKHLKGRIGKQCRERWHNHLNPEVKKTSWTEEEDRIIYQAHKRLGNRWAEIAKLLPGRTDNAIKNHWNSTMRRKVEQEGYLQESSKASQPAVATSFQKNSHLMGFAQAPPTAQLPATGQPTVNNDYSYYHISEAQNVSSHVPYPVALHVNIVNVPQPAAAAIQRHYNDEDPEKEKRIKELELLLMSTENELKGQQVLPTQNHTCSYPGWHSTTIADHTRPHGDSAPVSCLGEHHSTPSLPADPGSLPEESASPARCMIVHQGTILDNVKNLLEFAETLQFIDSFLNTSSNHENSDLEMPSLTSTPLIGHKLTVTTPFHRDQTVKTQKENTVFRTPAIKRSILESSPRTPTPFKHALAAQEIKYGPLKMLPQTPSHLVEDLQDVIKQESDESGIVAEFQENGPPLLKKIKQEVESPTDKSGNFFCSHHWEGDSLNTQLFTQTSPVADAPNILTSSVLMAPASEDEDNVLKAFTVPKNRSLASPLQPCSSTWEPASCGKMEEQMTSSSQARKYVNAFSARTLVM
Procedure: ATG_CIS is a cell-based, multiplexed-readout assay that uses HepG2, a human liver cell line, with measurements taken at 24 hours after chemical dosing in a 24-well plate.ATG_Myb_CIS is one of 52 assay component(s) measured or calculated from the ATG_CIS assay. It is designed to make measurements of mRNA induction, a form of inducible reporter, as detected with fluorescence intensity signals by Reverse transcription polymerase chain reaction (RT-PCR) and Capillary electrophoresis technology.Data from the assay component ATG_Myb_CIS was analyzed into 1 assay endpoint. This assay endpoint, ATG_Myb_CIS, was analyzed with bidirectional fitting relative to DMSO as the negative control and baseline of activity. Using a type of inducible reporter, measures of mRNA for gain or loss-of-signal activity can be used to understand the reporter gene at the transcription factor-level as they relate to the gene MYB. Furthermore, this assay endpoint can be referred to as a primary readout, because this assay has produced multiple assay endpoints where this one serves a reporter gene function. To generalize the intended target to other relatable targets, this assay endpoint is annotated to the dna binding intended target family, where the subfamily is MYB proteins.
Human liver HepG2 cells are transiently transfected with multiple reporter transcription units (MRTUs) in 6-well plates using FuGene 6 reagent (Roche; 3 ml FuGene/1 mg DNA). The MRTU constructs are regulated by a cis-regulating element (promoter). […] A major difference between the CIS and TRANS system is that in CIS activities of endogenous TFs are measured, whereas the TRANS assay evaluates changes in activities of exogenous, chimeric NR-Gal4 proteins. […] At the end of 24 hour incubation, total RNA was isolated using TriZol reagent (Invitrogen). The isolated RNA is then reverse-transcribed using oligo(dT) primer and Mo-MLV reverse transcriptase (Invitrogen) with DNAse I (Ambion) treatment for 30 min. The one-tenth of the produced cDNA was amplified by PCR using Taq DNA polymerase (Invitrogen) and two reporter sequence-specific primers. The PCR products were fluorescently labeled by primer extension with 6-arboxyfluorescein (6-FAM) 5'-labeled reporter sequence-specific primer (2 min at 95 C, 20 s at 68 C and 10 min at 72 C) and these products were digested with 5U of HpaI (New England Biolabs) for 2h at 37 C. The fragments were purified using Qiaquick PCR columns (Qiagen), analyzed on an ABI 3130xL genetic analyzer (Applied Biosystems) with peak positions identified by using a set of X-rhodamine (ROX)-labeled MapMarker1000 molecular weight standards (BioVentures). The raw capillary electrophoresis data was processed using Attagraph software (Attagene).

outcome, inactive:
NC(=O)c1ccccc1O
CCC(=O)Oc1ccc(/C(CC)=C(\CC)c2ccc(OC(=O)CC)cc2)cc1
O=C1C(N(CO)C(=O)NCO)N(CO)C(=O)N1CO (stereo not given)
O=S(=O)(Oc1ccc(Cl)cc1Cl)c1ccccc1
CCC(CC)C(=O)O
O=[N+]([O-])c1ccc(CO)cc1
CC(C)(C)C(=O)CCc1ccc(Cl)cc1
OC1CCCCCCCCCCC1
CCN(CC)c1ccc(C(=O)c2ccccc2C(=O)O)c(O)c1
C=C(C)CCO
Cc1cc(=O)n(-c2ccccc2)n1C
CC(=O)CC(N)=O
FC(F)(F)C(=NOCC1OCCO1)c1ccc(Cl)cc1
O=C(Nc1ccccc1)c1ccccc1O
CCCCC(CC)CCC(CC(C)C)OS(=O)(=O)O (stereo not given)
O=C(Nc1cccc(C(F)(F)F)c1)c1cc(Br)cc(Br)c1O
C1CN(SSN2CCOCC2)CCO1
CC1(C)O[C@@H]2C[C@H]3[C@@H]4C[C@H](F)C5=CC(=O)CC[C@]5(C)[C@H]4[C@@H](O)C[C@]3(C)[C@]2(C(=O)CO)O1
O=S1(=O)OC(c2ccc(O)cc2)(c2ccc(O)cc2)c2ccccc21
Cc1ccc2c(c1)C(=O)c1ccccc1C2=O
C=CCOCC(O)CCl (stereo not given)
CC(=O)[C@H]1[C@H](C#N)C[C@H]2[C@@H]3CC=C4C[C@@H](O)CC[C@]4(C)[C@H]3CC[C@@]21C
Nc1ccc2cc3ccccc3cc2c1
Cc1cccc(C(=O)O)c1
O=C1CC2CC1C1CCCC21 (stereo not given)
C=C[Si](C)(C)O[Si](C)(C)C=C
CCCCCCCCC(=O)OCC
CCOCC(=O)O
O=c1[nH]nc(-c2ccc([N+](=O)[O-])o2)o1
CC(C)c1ccc2cc(C(C)C)ccc2c1
C=C1[C@H]2CC[C@@H]3[C@H]2C(C)(C)CCC[C@]13C
C=CC(=O)OCCOC(=O)C=C
[Cl][Nd]([Cl])[Cl]
O=C1c2ccccc2C(=O)C1c1nc2ccccc2c(Br)c1O
O=S(=O)(O)c1ccccc1C=Cc1ccc(-c2ccc(C=Cc3ccccc3S(=O)(=O)O)cc2)cc1
CCCCCCOc1cc(C)c(O)c(C)c1C
CC(C)COC(=O)C=Cc1ccccc1
Nc1ccc(N)c(Cl)c1
Cc1ccc2oc(=O)ccc2c1
O=C(/C=C/C=C/c1ccc2c(c1)OCO2)N1CCCCC1

— PubChem BioAssay (EPA / NIEHS)
